Data taken from ChEMBL document CHEMBL1961873, “Compounds: GSK PKIS; Assays: Nanosyn kinase panel” (2012).
Several values for one entry are separate records, joined by “and”; a condition that tells them apart may be missing. Equal entries are not always repeated.

Tests used:
[1] = target: Ribosomal protein S6 kinase alpha-6 (Homo sapiens) (UniProt Q9UK32); settings: at 1 µM;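 further: each value is a mean inhibition of RSK4 from a GSK PKIS panel screen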
[2] = target: T1, Serine/threonine-protein kinase Sgk1 (Homo sapiens) (UniProt O00141); settings: at 0.1 µM
T1 sequence (whole entry): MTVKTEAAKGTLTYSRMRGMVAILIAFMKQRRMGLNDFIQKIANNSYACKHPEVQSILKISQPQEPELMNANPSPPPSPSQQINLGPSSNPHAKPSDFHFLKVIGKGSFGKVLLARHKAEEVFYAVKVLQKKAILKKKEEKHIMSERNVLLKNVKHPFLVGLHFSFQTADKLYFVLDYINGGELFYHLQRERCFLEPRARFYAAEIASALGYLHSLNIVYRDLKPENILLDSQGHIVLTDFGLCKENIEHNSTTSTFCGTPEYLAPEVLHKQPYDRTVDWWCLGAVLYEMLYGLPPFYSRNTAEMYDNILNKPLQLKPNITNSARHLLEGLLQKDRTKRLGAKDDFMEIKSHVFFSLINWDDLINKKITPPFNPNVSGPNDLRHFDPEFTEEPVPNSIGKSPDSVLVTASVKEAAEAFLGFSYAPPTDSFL

[3] = target: T1, Serine/threonine-protein kinase Sgk1 (Homo sapiens); settings: at 1 µM
[4] = target: T2, Serine/threonine-protein kinase Sgk2 (Homo sapiens) (UniProt Q9HBY8); settings: at 0.1 µM
T2 sequence (whole entry): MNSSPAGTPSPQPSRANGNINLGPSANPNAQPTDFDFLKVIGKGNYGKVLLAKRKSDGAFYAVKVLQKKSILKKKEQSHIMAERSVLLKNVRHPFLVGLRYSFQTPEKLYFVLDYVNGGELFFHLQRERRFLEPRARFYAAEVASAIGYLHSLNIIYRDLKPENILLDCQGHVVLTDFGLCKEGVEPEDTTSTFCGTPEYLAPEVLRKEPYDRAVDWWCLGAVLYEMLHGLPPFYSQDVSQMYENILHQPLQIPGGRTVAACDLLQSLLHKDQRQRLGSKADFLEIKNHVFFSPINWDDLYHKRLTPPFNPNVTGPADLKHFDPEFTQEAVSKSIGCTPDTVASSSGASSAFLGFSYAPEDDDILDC

[5] = target: T2, Serine/threonine-protein kinase Sgk2 (Homo sapiens); settings: at 1 µM
[6] = target: T3, Serine/threonine-protein kinase Sgk3 (Homo sapiens) (UniProt Q96BR1); settings: at 0.1 µM
T3 sequence (whole entry): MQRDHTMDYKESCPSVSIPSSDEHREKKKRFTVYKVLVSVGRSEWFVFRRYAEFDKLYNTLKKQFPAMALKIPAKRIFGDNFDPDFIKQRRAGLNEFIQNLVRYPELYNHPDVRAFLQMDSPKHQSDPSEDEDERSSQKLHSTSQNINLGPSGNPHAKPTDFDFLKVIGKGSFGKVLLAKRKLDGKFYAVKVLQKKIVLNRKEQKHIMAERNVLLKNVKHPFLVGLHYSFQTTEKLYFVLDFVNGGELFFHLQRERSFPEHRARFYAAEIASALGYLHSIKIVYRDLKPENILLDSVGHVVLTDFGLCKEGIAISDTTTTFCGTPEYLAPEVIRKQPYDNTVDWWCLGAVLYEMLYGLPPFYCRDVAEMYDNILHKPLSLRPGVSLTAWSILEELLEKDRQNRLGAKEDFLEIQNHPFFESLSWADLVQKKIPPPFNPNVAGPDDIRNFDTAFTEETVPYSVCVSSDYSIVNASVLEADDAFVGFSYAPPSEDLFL

[7] = target: T3, Serine/threonine-protein kinase Sgk3 (Homo sapiens); settings: at 1 µM
[8] = target: 5'-AMP-activated protein kinase catalytic subunit alpha-1 (Homo sapiens) (UniProt Q13131); settings: at 0.1 µM
5'-AMP-activated protein kinase catalytic subunit alpha-1 (Homo sapiens), sequence (Q13131 whole entry, looked up): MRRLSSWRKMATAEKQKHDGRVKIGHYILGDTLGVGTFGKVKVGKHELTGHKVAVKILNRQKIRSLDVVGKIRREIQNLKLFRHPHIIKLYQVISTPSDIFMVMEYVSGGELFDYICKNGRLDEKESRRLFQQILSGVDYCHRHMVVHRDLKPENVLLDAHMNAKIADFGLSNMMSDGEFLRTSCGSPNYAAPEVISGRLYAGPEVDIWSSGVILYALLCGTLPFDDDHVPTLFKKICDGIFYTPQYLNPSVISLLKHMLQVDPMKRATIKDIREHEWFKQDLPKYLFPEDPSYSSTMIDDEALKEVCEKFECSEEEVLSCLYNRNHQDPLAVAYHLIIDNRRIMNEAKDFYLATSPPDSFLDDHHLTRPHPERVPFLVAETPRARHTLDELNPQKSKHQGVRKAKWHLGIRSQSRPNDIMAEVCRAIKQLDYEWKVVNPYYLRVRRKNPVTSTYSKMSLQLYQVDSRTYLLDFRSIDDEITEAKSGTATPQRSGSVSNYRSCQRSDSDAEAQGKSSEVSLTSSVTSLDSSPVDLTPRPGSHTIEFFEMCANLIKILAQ

[9] = target: 5'-AMP-activated protein kinase catalytic subunit alpha-1 (Homo sapiens) (UniProt Q13131); settings: at 1 µM
[10] = target: 5'-AMP-activated protein kinase catalytic subunit alpha-2 (Homo sapiens) (UniProt P54646); settings: at 0.1 µM
5'-AMP-activated protein kinase catalytic subunit alpha-2 (Homo sapiens), sequence (P54646 whole entry, looked up): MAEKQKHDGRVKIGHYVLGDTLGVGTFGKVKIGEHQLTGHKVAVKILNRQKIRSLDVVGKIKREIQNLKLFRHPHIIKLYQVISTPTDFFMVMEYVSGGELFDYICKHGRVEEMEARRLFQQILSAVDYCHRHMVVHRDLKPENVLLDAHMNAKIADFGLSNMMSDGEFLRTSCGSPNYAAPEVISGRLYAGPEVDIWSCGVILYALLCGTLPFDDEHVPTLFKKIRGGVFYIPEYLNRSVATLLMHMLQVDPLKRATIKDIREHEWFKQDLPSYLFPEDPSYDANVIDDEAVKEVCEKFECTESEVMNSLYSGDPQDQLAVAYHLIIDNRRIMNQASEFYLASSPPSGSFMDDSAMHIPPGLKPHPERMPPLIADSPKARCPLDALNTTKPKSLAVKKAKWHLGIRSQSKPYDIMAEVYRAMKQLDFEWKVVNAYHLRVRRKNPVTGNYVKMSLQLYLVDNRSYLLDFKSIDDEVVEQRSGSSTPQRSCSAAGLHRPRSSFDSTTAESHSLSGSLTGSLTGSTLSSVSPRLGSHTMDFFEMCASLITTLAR

[11] = target: 5'-AMP-activated protein kinase catalytic subunit alpha-2 (Homo sapiens) (UniProt P54646); settings: at 1 µM
[12] = target: T4, NUAK family SNF1-like kinase 1 (Homo sapiens) (UniProt O60285); settings: at 0.1 µM
T4 sequence (whole entry): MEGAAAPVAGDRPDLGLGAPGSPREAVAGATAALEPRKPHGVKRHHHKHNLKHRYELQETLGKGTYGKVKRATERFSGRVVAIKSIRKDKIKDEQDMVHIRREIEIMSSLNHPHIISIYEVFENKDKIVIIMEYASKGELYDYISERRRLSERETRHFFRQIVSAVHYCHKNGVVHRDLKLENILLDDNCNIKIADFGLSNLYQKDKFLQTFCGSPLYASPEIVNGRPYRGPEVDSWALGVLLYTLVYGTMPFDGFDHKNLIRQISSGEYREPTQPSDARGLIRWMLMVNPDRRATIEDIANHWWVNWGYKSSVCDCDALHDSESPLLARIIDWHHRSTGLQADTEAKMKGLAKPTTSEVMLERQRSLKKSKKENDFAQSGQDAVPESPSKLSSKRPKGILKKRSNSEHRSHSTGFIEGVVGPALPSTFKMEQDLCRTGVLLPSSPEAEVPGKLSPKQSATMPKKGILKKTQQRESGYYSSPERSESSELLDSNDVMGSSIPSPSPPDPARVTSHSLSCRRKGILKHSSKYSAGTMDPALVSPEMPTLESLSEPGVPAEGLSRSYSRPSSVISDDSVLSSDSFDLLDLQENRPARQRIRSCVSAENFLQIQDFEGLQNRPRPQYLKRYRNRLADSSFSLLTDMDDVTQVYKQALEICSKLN

[13] = target: T4, NUAK family SNF1-like kinase 1 (Homo sapiens); settings: at 1 µM
[14] = target: T5, Serine/threonine-protein kinase BRSK1 (Homo sapiens) (UniProt Q8TDC3); settings: at 0.1 µM
T5 sequence (whole entry): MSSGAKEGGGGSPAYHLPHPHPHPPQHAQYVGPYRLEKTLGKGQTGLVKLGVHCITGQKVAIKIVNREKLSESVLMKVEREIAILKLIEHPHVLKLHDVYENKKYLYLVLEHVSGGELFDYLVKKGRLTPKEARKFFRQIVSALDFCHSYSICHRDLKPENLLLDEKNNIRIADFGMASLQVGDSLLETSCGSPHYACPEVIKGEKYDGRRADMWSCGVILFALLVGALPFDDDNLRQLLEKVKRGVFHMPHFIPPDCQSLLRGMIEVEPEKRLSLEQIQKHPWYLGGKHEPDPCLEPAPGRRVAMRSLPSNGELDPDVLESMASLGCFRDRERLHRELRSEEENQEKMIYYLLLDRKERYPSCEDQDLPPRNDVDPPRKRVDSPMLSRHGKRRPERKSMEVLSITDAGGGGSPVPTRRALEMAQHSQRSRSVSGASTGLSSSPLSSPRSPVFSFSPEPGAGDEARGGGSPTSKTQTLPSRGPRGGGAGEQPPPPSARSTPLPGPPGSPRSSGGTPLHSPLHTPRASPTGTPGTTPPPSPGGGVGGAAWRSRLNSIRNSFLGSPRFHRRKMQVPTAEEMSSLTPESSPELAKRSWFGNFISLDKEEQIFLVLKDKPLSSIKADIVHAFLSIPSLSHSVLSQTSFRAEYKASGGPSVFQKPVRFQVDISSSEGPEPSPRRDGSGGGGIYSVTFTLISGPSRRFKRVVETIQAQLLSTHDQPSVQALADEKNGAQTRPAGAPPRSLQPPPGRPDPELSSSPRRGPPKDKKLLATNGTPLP

[15] = target: T5, Serine/threonine-protein kinase BRSK1 (Homo sapiens); settings: at 1 µM
[16] = target: T6, Serine/threonine-protein kinase BRSK2 (Homo sapiens) (UniProt Q8IWQ3); settings: at 0.1 µM
T6 sequence (whole entry): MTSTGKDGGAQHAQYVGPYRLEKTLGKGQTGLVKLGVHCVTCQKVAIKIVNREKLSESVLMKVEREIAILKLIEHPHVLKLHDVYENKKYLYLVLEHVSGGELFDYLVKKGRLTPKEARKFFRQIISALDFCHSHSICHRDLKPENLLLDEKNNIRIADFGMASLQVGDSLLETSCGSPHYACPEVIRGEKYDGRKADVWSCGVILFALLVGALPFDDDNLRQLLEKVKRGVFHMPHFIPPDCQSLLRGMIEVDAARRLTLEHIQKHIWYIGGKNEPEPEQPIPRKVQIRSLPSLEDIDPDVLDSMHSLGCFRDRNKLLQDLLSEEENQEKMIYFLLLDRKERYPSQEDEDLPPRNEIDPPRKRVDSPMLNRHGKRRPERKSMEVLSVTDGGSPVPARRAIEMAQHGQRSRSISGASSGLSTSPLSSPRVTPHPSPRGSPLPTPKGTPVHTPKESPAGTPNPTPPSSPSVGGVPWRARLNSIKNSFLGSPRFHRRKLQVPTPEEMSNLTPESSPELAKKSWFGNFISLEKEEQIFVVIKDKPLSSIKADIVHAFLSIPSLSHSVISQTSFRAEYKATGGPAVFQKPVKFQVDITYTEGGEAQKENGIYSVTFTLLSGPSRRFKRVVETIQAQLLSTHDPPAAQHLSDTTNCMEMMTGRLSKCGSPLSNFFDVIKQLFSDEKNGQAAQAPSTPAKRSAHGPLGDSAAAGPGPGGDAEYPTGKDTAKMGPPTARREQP

[17] = target: T6, Serine/threonine-protein kinase BRSK2 (Homo sapiens); settings: at 1 µM
[18] = target: Calcium/calmodulin-dependent protein kinase type 1D (Homo sapiens) (UniProt Q8IU85); settings: at 0.1 µM
Calcium/calmodulin-dependent protein kinase type 1D (Homo sapiens), sequence (Q8IU85 whole entry, looked up): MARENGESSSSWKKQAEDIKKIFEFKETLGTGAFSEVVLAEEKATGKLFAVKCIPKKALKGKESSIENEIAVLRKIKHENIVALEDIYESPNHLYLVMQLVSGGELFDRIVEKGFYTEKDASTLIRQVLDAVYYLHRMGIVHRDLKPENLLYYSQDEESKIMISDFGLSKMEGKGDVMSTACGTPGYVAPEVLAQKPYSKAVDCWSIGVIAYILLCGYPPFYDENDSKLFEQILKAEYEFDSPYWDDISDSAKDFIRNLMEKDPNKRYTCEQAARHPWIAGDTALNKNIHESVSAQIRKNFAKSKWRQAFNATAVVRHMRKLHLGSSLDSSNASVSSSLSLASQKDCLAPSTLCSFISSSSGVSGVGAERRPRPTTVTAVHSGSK

[19] = target: Calcium/calmodulin-dependent protein kinase type 1D (Homo sapiens) (UniProt Q8IU85); settings: at 1 µM
[20] = target: Calcium/calmodulin-dependent protein kinase type II subunit alpha (Homo sapiens) (UniProt Q9UQM7); settings: at 0.1 µM;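 further: reported values are averages (mean inhibition of CAMK2A)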
Calcium/calmodulin-dependent protein kinase type II subunit alpha (Homo sapiens), sequence (Q9UQM7 whole entry): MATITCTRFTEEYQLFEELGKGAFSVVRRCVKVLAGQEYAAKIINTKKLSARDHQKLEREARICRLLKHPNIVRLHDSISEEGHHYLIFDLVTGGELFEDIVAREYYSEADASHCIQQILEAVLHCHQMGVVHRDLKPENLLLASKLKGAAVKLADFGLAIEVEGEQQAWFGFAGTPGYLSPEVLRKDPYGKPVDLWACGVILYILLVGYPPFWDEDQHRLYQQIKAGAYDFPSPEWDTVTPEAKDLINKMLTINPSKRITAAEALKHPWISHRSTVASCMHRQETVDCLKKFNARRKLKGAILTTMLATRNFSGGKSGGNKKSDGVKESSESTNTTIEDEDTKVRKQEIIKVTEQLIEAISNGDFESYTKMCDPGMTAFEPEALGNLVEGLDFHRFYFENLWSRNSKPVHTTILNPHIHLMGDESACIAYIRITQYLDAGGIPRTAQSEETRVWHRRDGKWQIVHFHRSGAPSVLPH

Ribosomal protein S6 kinase alpha-6 (Homo sapiens), sequence (Q9UK32 whole entry): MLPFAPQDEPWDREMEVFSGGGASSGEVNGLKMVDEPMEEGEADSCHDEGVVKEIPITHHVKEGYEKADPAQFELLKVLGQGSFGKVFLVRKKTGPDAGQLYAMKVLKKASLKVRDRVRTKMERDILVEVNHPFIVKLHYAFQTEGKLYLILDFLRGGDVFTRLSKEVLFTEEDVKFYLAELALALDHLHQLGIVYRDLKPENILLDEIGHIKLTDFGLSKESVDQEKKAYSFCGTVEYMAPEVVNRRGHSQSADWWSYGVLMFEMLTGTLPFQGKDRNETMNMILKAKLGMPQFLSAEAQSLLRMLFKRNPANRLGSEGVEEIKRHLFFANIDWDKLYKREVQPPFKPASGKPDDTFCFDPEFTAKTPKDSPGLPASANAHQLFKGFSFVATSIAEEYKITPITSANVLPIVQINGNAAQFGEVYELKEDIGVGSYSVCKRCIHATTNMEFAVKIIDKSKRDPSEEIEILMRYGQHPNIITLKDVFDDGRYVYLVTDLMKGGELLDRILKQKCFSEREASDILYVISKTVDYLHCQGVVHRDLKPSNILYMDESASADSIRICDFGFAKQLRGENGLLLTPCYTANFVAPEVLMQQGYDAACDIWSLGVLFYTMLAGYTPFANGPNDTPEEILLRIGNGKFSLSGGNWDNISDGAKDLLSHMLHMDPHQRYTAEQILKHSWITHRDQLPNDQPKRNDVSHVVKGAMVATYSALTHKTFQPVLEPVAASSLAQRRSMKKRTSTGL

SMILES	inhibition [1]	inhibition [2]	inhibition [3]	inhibition [4]	inhibition [5]	inhibition [6]	inhibition [7]	inhibition [8]	inhibition [9]	inhibition [10]	inhibition [11]	inhibition [12]	inhibition [13]	inhibition [14]	inhibition [15]	inhibition [16]	inhibition [17]	inhibition [18]	inhibition [19]	inhibition [20]
CNC(=O)c1ncccc1Nc1nc(Nc2cc3c(cc2OC)CCCN3C(=O)CN(C)C)nc2[nH]ccc12	19.7%	2.04%	2.57%	0.57%	1.29%	4.05%	4.49%	5.47%	6.88%	3.31%	8.1%	5.36%	8.33%	3.14%	4.58%	3.37%	4.64%	1.94%	12.9%	4.09%
Nc1nccc(-c2c(-c3ccc(F)cc3)ncn2C2CCNCC2)n1	4.21% and 1.38%	0.06% and 1.23%	2.06% and 1.69%	-3% and 1.37%	0.49% and 1.29%	-1.13% and 1.78%	-2.95% and -0.32%	-1.82% and 0.38%	0.26% and 0.1%	-1.29% and 1.97%	-2.2% and 1.34%	3.5% and 3.71%	8.02% and 2.99%	1.03% and 0.08%	5.8% and 0.48%	1.95% and 0.03%	7.44% and 0.24%	-0.73% and -0.33%	0.76% and -0.11%	-5.11% and -1.58%
CC(C)c1ccc(-c2cc(-c3c[nH]nc3-c3ccccn3)ccn2)cc1	-0.11%	1.94%	0.95%	3.97%	3.85%	0.19%	-1.62%	-0.34%	-1.2%	0.19%	2.31%	-1.39%	0.75%	0.75%	-0.92%	0.14%	0.33%	-0.78%	0.06%	-0.6%
CC1=C(C(=O)Nc2ccc3[nH]ncc3c2)C(c2ccc(F)cc2)N=C(c2ccc(C(F)(F)F)nc2)N1 (stereo not given)	0.46%	1.43%	2.75%	2.27%	4.47%	4.38%	2.31%	1.92%	8.74%	0.84%	4.16%	2.72%	-3.57%	1.01%	3.19%	0.18%	5.63%	0.25%	1.37%	0.55%
